Compound activity from PubChem.
SKOV3 invasion: inhibitors of ovarian cancer cell adhesion and invasion in omental model. SKOV3ip1-GFP adhesion/invasion on 3D omental model, fluorescence. Potency, µM (doses to about 45.8 µM), inactives show at the highest dose activity change, negative = inhibition, actives largely listed as inhibitors. 46,000 compounds, 0.1% hits. AID 1963576;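 note: plate controls were DMSO wells for no effect and tomatine positive control wells for full effect; nearly all actives have a fitted effect of over 65% in size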
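Adhesion/invasion was scored as fixed GFP-labeled SKOV3ip1 cell counts (488/509 nm), normalized to DMSO and tomatine controls. Cancer cells in serum-free medium, with four compound doses (0.36-46 umol/L), sat 2 hr at RT then 16 hr at 37 C on a 48 hr fibroblast/mesothelial/ECM culture.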
pS6 MEF inh: mTORC1 pathway inhibition measured by phospho-rpS6. Tsc2-/- p53-/- MEF, phospho-rpS6 immunofluorescence/PI, 24 h. Potency, µM (top dose mostly 38.3 µM), for the others: at the highest dose activity change, negative = inhibition, usual class: inhibitors. 44,000 compounds, 0.78% hits;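 note: plate controls were DMSO for no effect and rapamycin for full effect; nearly all actives have a fitted effect of over 50% in size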
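Readout is phospho-S6 Alexa 488 signal normalized to PI per well, reported as % active cells with thresholds set from rapamycin (7.5 nM) and DMSO controls. Cells: Tsc2-/-, p53-/- MEFs, 24 hrs compound at 37 C; PI cell number serves as viability.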
HTT prom inh: inhibitors of huntingtin promoter activity; AID 1508623; HEK293 HTT promoter firefly luciferase reporter, 24 h; Potency, µM (doses to about 57.5 µM), for the others: at the top dose activity change, negative = inhibition, most hits filed as inhibitors; 48,000 compounds, 0.93% hits; note: nearly all actives have a fitted effect of over 50% in size
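Firefly luciferase signal from promoter-reporter HEK293 cells was scaled between vehicle (0%) and zero RLU (-100%). Compounds were tested at final concentrations of up to 57.5 uM over 24 h at 37 degrees C. PTC124 at 50 uM final served as control inhibitor.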
S16 F2sN tox: toxic to S16 Pmp22-F2sN Schwann cells | S16 Pmp22-F2sN Schwann cells viability, CellTiter-Glo, 24 h | Potency, µM (titrated, usually from 57.5 µM), for the others: at the top dose activity change, negative = cytotoxicity, usual class: cytotoxic | 43,000 compounds, 0.48% hits | AID 1508642; note: % is set by controls: 0 for no effect and ±100 for the full control effect; nearly all actives have a fitted effect of over 65% in size
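Viability was measured by CellTiter-Glo luminescence (15 min, room temperature). This followed 24 h at 37 °C of compound exposure (23 nL pin transfer) in S16 Pmp22-F2sN Schwann cells, 500-1,000 per well.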
HTT-AS act: HTT-AS promoter activation; Potency, µM (top dose mostly 57.5 µM), for inactives: at the highest dose activity change, positive = activation, hits mostly activators; HEK293 HTT-AS promoter firefly luciferase reporter, 24 h; response scale: percent change from vehicle, -100% = no light; 48,000 compounds, 0.24% hits; note: nearly all actives have a fitted effect of over 55% in size
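HEK293 luciferase promoter-reporter cells (2,500/well) plated 24 h, then compounds added at up to 57.5 uM final for 24 h at 37 °C. Firefly luminescence by Dual-Glo, normalized to vehicle (0%) and zero RLU (-100%).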
PMP22 txn: modulates PMP22 transcription in S16 Schwann cells. 43,000 compounds, 2% hits. AID 1508649. S16 Pmp22-F2sN Schwann cells (luciferase reporters placed in the Pmp22 gene), FLuc/NLuc coincidence luminescence, 24 h. Potency, µM (top dose mostly 57.5 µM), for inactives: at the highest dose activity change, negative = inhibition, usual class: inhibitors; active = clear falling dose curves in both reporters; inconclusive = both reporters move, but less clearly or upward; inactive = either reporter flat; the % is the NLuc reporter signal; note: % is set by controls: 0 for no effect and ±100 for the full control effect
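Luminescent read-out of sequential FLuc and NLuc signals from a reporter embedded in the Pmp22 3' UTR of S16 Schwann cells, taken after 24 h compound exposure at 37C; compounds reducing both signals score as inhibitors of expression.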
* hit, by the source's call; i = inactive; u = inconclusive; x = not tested or not shown; [ ] = dose if it differs, or a comment. Compounds with a hit are over-represented: about 3.6% of the library has one in this group of screens. Unless noted, calls come from the whole dose curve; as a rule, active = well fitted curve in the direction sought with a large enough effect; inconclusive = small, poorly fitted or top-dose-only effect, or another doubt; inactive = no such curve, though single readings can be large; an effect the other way counts as inactive or inconclusive. Potency is the fitted concentration of half-maximal effect.

SMILES | SKOV3 invasion | pS6 MEF inh | HTT prom inh | S16 F2sN tox | HTT-AS act | PMP22 txn
CN(C)C(=O)[C@H](O)[C@H](Cc1ccccc1)NC(=O)c1cc2cc(Cl)ccc2[nH]1 | 10% | x | u | x | -34% | x
CCOC(=O)c1cc2c(=O)n3ccccc3nc2n(CC2CCCO2)c1=NC(=O)c1cc(C)cc(C)c1 (configuration not stated) | 1% | -6% | u | u | -28% | 1.5µM*
CCCCc1ccc(NS(=O)(=O)c2ccc(C)c(C(=O)N3CCN(c4cccc(C)c4C)CC3)c2)cc1 | 14% | x | -6% | x | -20% | x
Cc1ccc(NC(=O)N2CCN(c3ccc(Cl)c(Cl)c3)CC2)cc1 | -3% | -20% | u | -30% | -31% | u
CCCCN(CC)CCNC(=O)C1CCN(c2nnc(C)c3c(C)n(-c4ccc(C)cc4)nc23)CC1 | u | 15µM* | -8% | u | -13% | u
COc1ccccc1N1CCN(C(CNC(=O)C(=O)NCCc2ccccc2)c2cccnc2)CC1 (configuration not stated) | 1% | 3% | 7.1µM* | u | -57% | u
Cc1ccc(C)c(NC(=O)Cn2nnc(C(=O)NCc3ccccc3Cl)c2N)c1 | u | -4% | u | 14µM* | -9% | u
CCCS(=O)(=O)Nc1ccc(F)c(C(=O)c2c[nH]c3ncc(Cl)cc23)c1F | -9% | x | u | x | -41% | x
C[C@@H]1[C@H](C)CC[C@]2(C(=O)O)CC[C@]3(C)C(=CC[C@@H]4[C@@]5(C)CC[C@H](O)C(C)(C)[C@H]5CC[C@]43C)[C@@H]12 | 4%[92.2 µM] | x | -12%[116 µM] | x | -19%[116 µM] | x
CCc1ccc(NC(=O)CSc2nc3nccnc3c(=O)n2CCc2c[nH]c3ccccc23)cc1 | 9% | 0% | -9% | 5% | -22% | u
O=C(Nc1ccccc1C(F)(F)F)c1ccc(F)c(S(=O)(=O)N2CCc3ccccc3C2)c1 | 4% | 9% | u | -20% | -24% | -5%
Cc1cc(C)c(NC(=O)C2CCN(c3nc4ccccc4n4cccc34)CC2)c(C)c1 | -4% | 15µM* | -8% | 10% | -6% | -18%
COC(=O)c1cc(Cl)ccc1OC | x | x | -2% | x | -4% | x
C=C1C(=CC=C2CCC[C@]3(C)[C@@H]([C@H](C)CCCC(C)(C)O)CC[C@@H]23)C[C@@H](O)C[C@@H]1O | 0% | x | 19% | x | -10% | x
COc1ccc(-c2nc(CSCC(=O)N3CCN(c4ccccc4F)CC3)c(C)o2)cc1 | 14% | -8% | 28µM* | u | -66% | u
Cc1ccc2nc(N(Cc3cccnc3)C(=O)CCS(=O)(=O)c3ccccc3)sc2c1 | 39% | -5% | 8% | 18µM* | 16% | u
Cc1ccc(C(=O)Nc2ccc(CN3CCN(C)CC3)c(C(F)(F)F)c2)cc1C#Cc1cnc2cccnn12 | u | x | u | x | -22% | x
CCOC(=O)c1cccc(NS(=O)(=O)c2cc(-c3cnc(C4CC4)o3)ccc2C)c1 | i | 0% | u | 20µM* | -13% | -73%
Cc1cccc(N2CCN(C(=O)Cn3c(C)c4cnn(-c5ccccc5)c(=O)c4c3C)CC2)c1C | i | 5% | 10µM* | u | -49% | 12µM*
COc1cc(C=C2CCC/C(=C\c3ccc(O)c(OC)c3)C2=O)ccc1O | x | x | u | x | -80% | x
CCOC(=O)c1ccc(NS(=O)(=O)c2cc(Br)cc3c2N(C(C)=O)C(C)C3)cc1 (configuration not stated) | i | 1% | 16µM* | 0% | -52% | u
Cc1cc(-c2ccc(S(=O)(=O)Nc3cccc(C(F)(F)F)c3)s2)on1 | 8% | -16% | u | -11% | -34% | u
O=C1C2=C(Nc3ccccc3SC2c2ccccc2C(F)(F)F)c2ccccc21 (configuration not stated) | i | u | u | u | -43% | 13µM*
COc1ccc(OC)c(CC2C(=O)Nc3ccc(Br)cc32)c1 (configuration not stated) | -6% | -8% | 20µM* | -19% | -51% | u
CCC1=C(c2ccc(C)cc2)S(=O)(=O)N=C1N1CCC(C(=O)NCCc2ccc(Cl)cc2)CC1 | 2% | -18% | 20µM* | u | -40% | u
SMILES | SKOV3 invasion | pS6 MEF inh | HTT prom inh | S16 F2sN tox | HTT-AS act | PMP22 txn
COC(=O)c1ccc2c(C(=Nc3ccc(N(C)C(=O)CN4CCN(C)CC4)cc3)c3ccccc3)c(O)[nH]c2c1 | -3% | x | u | x | -24% | x
Fc1ccc(CNc2ncnc3ccc(F)cc23)cc1 | 2% | x | -34% | x | -92% | x
O=C(Cn1c(=O)n(Cc2ccc3c(c2)OCO3)c(=O)c2ccc(C(=O)NC3CCCCC3)cc21)Nc1ccccc1F | 4% | u | -18% | -2% | -18% | u
COc1cc(OC)cc(-c2cc3nc(C)c(CCC(=O)Nc4ccc(F)c(Cl)c4)c(C)n3n2)c1 | -3% | 0% | 1.6µM* | 3% | -83% | 4%
COC(=O)c1ccc(NC(=O)CSc2nnc3c4ccccc4n(C(C)C)c3n2)cc1 | i | -1% | 9% | 6% | 0% | -24%
Cc1ccc(NCc2cc3cc4c(cc3n(CC(=O)Nc3ccc(C)cc3)c2=O)OCCO4)cc1 | -12% | 4.6µM* | 8% | u | 8% | u
CCOc1ccc(-c2nnc(SCC(=O)NCc3ccc(C)cc3)nc2-c2ccc(OCC)c(OC)c2)cc1OC | 0% | 0% | -18% | -21% | -19% | -13%
O=C(Nc1ccc(C(F)(F)F)cc1)c1cc(S(=O)(=O)NC2CCCCC2)ccc1F | u | u | u | u | -39% | u
CC(C)C(=O)Nc1cccc(C(F)(F)F)c1 | x | x | -3% | x | 0% | x
Cc1cc(NC(=O)c2oc3c(c2C)-c2[nH]ncc2CC3)ccc1Br | u | -1% | 68% | -21% | 1.1µM* | u
COc1cccc(OC)c1-c1cc(C(=O)NC2(C(=O)O)C3CC4CC(C3)CC2C4)nn1-c1ccnc2cc(Cl)ccc12 (configuration not stated) | 13% | x | 5% | x | -8% | x
Oc1ccc(NCc2ccc(OCc3ccccc3)cc2)cc1 | u | 15µM* | -23% | 10µM* | 14% | 4.6µM*
Cc1c(C(=O)NCc2ccccc2)sc2nc[nH]c(=O)c12 | 16% | -8% | 13% | 0% | 7% | -38%
CCn1c(=O)sc2cc(NS(=O)(=O)c3ccc(F)c(C)c3)ccc21 | i | -17% | 14µM* | -15% | -52% | u
Oc1ccc(NCc2ccc(OCc3ccccc3Cl)cc2)cc1 | i | 16µM* | 0% | u | -3% | u
CCn1c(-c2ccc(S(=O)(=O)N3CCOCC3)cc2)csc1=Nc1ccc(C)c(Cl)c1 | 2% | 10% | -12% | -12% | -9% | u
